Source: PubChem
SKN-1 inh: suppressors of acrylamide-induced Pgst-4::GFP reporter in worms, primary screen, SKN-1 inhibitor project, whole organism, uHTS, GFP/RFP fluorescence ratio, strain VP596 | inhibition, % at 21.8 µM | hit rate 0.49% among 360,000 | C. elegans VP596 Pgst-4::GFP/RFP ratio, 24 h;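 active means interference check ratio from 0.5 to 1.5 plus GFP to RFP signal ratio inhibition reaching or exceeding a fixed threshold, cut at about 30% in these data, passing the limit was not always enough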
SMARCA2 activ: SMARCA2 (BRM) function activators, primary screen, cell-based, luminescence, high throughput; MG213 cells, MMTV-luciferase reporter, dexamethasone, overnight; activation, % at 9.1 µM; hit rate 1% among 370,000; AID 652017, 2013; in the data active means activation above about 7.8%
Vif inh: HIV Vif self-association inhibitors, primary screen, imaging, HEK293T, single point; HEK293T cells, Vif self-association by quenched fluorescence, 24 h; inhibition, % at 7.49 µM; hit rate 0.35% among 340,000; AID 602346, 2012; in the data active means inhibition above about 50%, passing the limit was not always enough; inconclusive means no clear call, values can overlap the other calls; inactive means below about 31%
GRIN3A LBD mod: binders of NR3A ligand-binding domain, primary screen, biophysical, differential scanning fluorimetry, uHTS; Glutamate receptor ionotropic, NMDA 3A (GRIN3A) ligand-binding domain; NR3A LBD differential scanning fluorimetry, Tm shift; 0% = protein alone, 100% = glycine-bound protein; Tm shift relative to glycine control, % at 25 µM; hit rate 2.5% among 340,000;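 active means melting temperature shift of at least 10% of the positive control shift, at one fixed dose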
esBAF inh: Bmi1 luciferase reporter increase in mESCs, primary screen, esBAF inhibitor project, mouse ES cells, Bmi1 luciferase knock-in, single point | reporter increase, % at 12.5 µM | 24 h; 100% = twice the neutral-well signal | AID 602393, 2012 | hit rate 2% among 350,000; in the data active means activation above about 40%; inconclusive means no clear call, values can overlap the other calls;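 further: a rise in the Bmi1 reporter signal indicates esBAF inhibition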
NadD inh: inhibitors of S. aureus NadD, primary screen, biochemical, colorimetric, uHTS; Nicotinate-nucleotide adenylyltransferase NadD (Staphylococcus aureus N315); purified NadD enzyme, colorimetric absorbance read-out; inhibition, % at 20 µM; hit rate 0.78% among 360,000; AID 602399, 2012; in the data active means inhibition above about 26%
A number is an active result; ! = not confirmed by another sample. Only some compounds are listed: those with a hit (about 5.2% of all), similar ones and a draw of the others.

Results for Cc1ccc(NC2=C(NC(=O)c3ccccc3)C(=O)c3ccccc3C2=O)cc1Cl ?
SKN-1 inh: inactive; SMARCA2 activ: inactive; Vif inh: inactive; GRIN3A LBD mod: 20; NadD inh: inactive

Results for CCOC(=O)N/N=C/c1cccc(Cl)c1Cl ?
SKN-1 inh: inactive; SMARCA2 activ: inactive; Vif inh: inactive; GRIN3A LBD mod: inactive; NadD inh: inactive

How did COc1ccc2c(c1)CN(C)S(=O)(=O)c1ccccc1-2 do in these assays?
SKN-1 inh: inactive; SMARCA2 activ: inactive; Vif inh: inactive; GRIN3A LBD mod: 13; esBAF inh: inactive; NadD inh: inactive

What do the screens show for `O=C(COC(=O)c1cc(Cl)ccc1[N+](=O)[O-])NC1CC1`?
SKN-1 inh: inactive; SMARCA2 activ: inactive; Vif inh: 55.6; GRIN3A LBD mod: inactive; esBAF inh: inactive; NadD inh: inactive

Results for Cc1ccccc1Nc1nc(N)nc(COC(=O)c2ccco2)n1 ?
SKN-1 inh: inactive; SMARCA2 activ: inactive; Vif inh: inactive; GRIN3A LBD mod: inactive; esBAF inh: 77; NadD inh: inactive

How did CO[C@@H]1CN(C)C(=O)c2ccc(NS(C)(=O)=O)cc2OC[C@H](C)N(Cc2cccnc2)C[C@@H]1C do in these assays?
esBAF inh: inactive

What do the screens show for `CC1=C(/C=C/C(C)=C/C=C/C(C)=C/C(=O)Nc2ccc(O)cc2)C(C)(C)CCC1`?
SKN-1 inh: inactive; SMARCA2 activ: inactive; Vif inh: 50!; GRIN3A LBD mod: 17; esBAF inh: inactive; NadD inh: inactive

How did Cc1noc(C)c1S(=O)(=O)N(C)C[C@@H]1OCCCC[C@H](C)Oc2ccc(NC(=O)c3ccccc3)cc2C(=O)N([C@@H](C)CO)C[C@H]1C do in these assays?
esBAF inh: inactive

Results for O=C(O)c1ccccc1-c1ccccc1C(=O)Nc1ccccc1 ?
SKN-1 inh: inactive; SMARCA2 activ: inactive; Vif inh: inactive; GRIN3A LBD mod: inactive; esBAF inh: inactive; NadD inh: inactive

Results for CCCC(=O)Nc1nc(-c2ccc(OC)cc2)cs1 ?
SKN-1 inh: inactive; SMARCA2 activ: inactive; Vif inh: inactive; GRIN3A LBD mod: inactive; esBAF inh: 68; NadD inh: inactive

Results for COc1cc([N+](=O)[O-])ccc1-c1ccc(/C=N\n2cnnc2)o1 ?
SKN-1 inh: inactive; SMARCA2 activ: inactive; Vif inh: 177; GRIN3A LBD mod: inactive; esBAF inh: inactive; NadD inh: inactive

Results for O=C(CCC1CCCCC1)NCCS(=O)(=O)N1CCN(c2ccc(F)cc2)CC1 ?
SKN-1 inh: inactive; SMARCA2 activ: inactive; Vif inh: inactive; GRIN3A LBD mod: 14; NadD inh: inactive

Results for CC(C)C[C@H]1CN([C@@H](CC(C)C)CN2CCCC2CN2C(=S)NC[C@@H]2Cc2ccc(O)cc2)C(=S)N1CC1CCCCCC1 (some centres undefined) ?
SKN-1 inh: inactive; SMARCA2 activ: inactive; GRIN3A LBD mod: inactive; esBAF inh: inactive; NadD inh: inactive

What do the screens show for `COc1cccc(NC(=O)N(C)C[C@H]2Oc3ncc(C4=CCCCC4)cc3C(=O)N([C@H](C)CO)C[C@@H]2C)c1`?
esBAF inh: inactive

How did COc1cc(/C=N/NC(=O)c2nnn(-c3nonc3N)c2C)ccc1OCc1ccc(Cl)cc1 do in these assays?
SKN-1 inh: inactive; SMARCA2 activ: inactive; Vif inh: inactive; esBAF inh: 56; NadD inh: inactive

How did CN1CCN(C(=O)C2CCCN(S(=O)(=O)c3ccc(F)cc3)C2)CC1 (centres undefined) do in these assays?
SKN-1 inh: inactive; SMARCA2 activ: inactive; Vif inh: inactive; GRIN3A LBD mod: inactive; NadD inh: inactive

How did O=C(Nc1ccc(OC(F)F)c(Cl)c1)C(c1ccccc1)c1ccccc1 do in these assays?
SKN-1 inh: inactive; SMARCA2 activ: inactive; Vif inh: inactive; GRIN3A LBD mod: 21; NadD inh: inactive

What do the screens show for `Cc1ccn2cc(-c3cccc(S(=O)(=O)N4CC(C)OC(C)C4)c3)nc2c1` (centres undefined)?
SKN-1 inh: inactive; SMARCA2 activ: inactive; Vif inh: inactive; GRIN3A LBD mod: inactive; esBAF inh: inactive; NadD inh: inactive

How did COc1ccc(NC(=O)N(C)C[C@H]2OCCCC[C@@H](C)Oc3ccc(NC(=O)Cc4ccccc4)cc3C(=O)N([C@H](C)CO)C[C@@H]2C)cc1 do in these assays?
esBAF inh: inactive

What do the screens show for `CO[C@H]1CN(C)C(=O)c2cc(NC(=O)Nc3cccc(Cl)c3)ccc2OC[C@H](C)N(C)C[C@@H]1C`?
esBAF inh: inactive

What do the screens show for `O=C(NCc1ccc(F)c(F)c1)c1ccc(-c2ccc(F)c(F)c2)c2ccoc12`?
SKN-1 inh: 80; SMARCA2 activ: inactive; Vif inh: inactive; esBAF inh: inactive; NadD inh: inactive

How did O=[N+]([O-])c1cc2c(cc1Br)-c1ccccc1C2 do in these assays?
SKN-1 inh: 52; SMARCA2 activ: inactive; Vif inh: inactive; esBAF inh: inactive; NadD inh: inactive

Results for O=C(C1CCCN(S(=O)(=O)c2ccc(F)cc2)C1)N1CCOCC1 (centres undefined) ?
SKN-1 inh: inactive; SMARCA2 activ: inactive; Vif inh: inactive; GRIN3A LBD mod: 26; esBAF inh: 55; NadD inh: inactive

How did Cc1cc(/C=C(\C#N)C(=O)NCc2ccco2)c(C)n1C1CCCC1 do in these assays?
SKN-1 inh: inactive; SMARCA2 activ: inactive; Vif inh: inactive; GRIN3A LBD mod: inactive; esBAF inh: 53.2; NadD inh: inactive

What do the screens show for `COc1ccccc1CNC(=O)C[C@@H]1C=C[C@H](NC(=O)CN(C)C)[C@H](CO)O1`?
esBAF inh: inactive

Results for CC(C)c1ccc(CN2CC(C(=O)Nc3ccccc3)CC2=O)cc1 (centres undefined) ?
SKN-1 inh: inactive; SMARCA2 activ: inactive; Vif inh: inactive; GRIN3A LBD mod: 15; esBAF inh: inactive; NadD inh: inactive

What do the screens show for `CC(=O)Nc1ccc(N=NN2CCOCC2)cc1`?
SKN-1 inh: inactive; SMARCA2 activ: inactive; Vif inh: inactive; GRIN3A LBD mod: inactive; NadD inh: inactive

Results for COCC(=O)Nc1ccc2c(c1)C(=O)N(C)C[C@H](OC)[C@H](C)CN(CC1CCCCC1)[C@H](C)CO2 ?
esBAF inh: inactive

What do the screens show for `COc1ccc(NC(=O)N(C)C[C@H]2Oc3ccc(NC(=O)C4CCCCC4)cc3CC(=O)N([C@@H](C)CO)C[C@@H]2C)cc1`?
esBAF inh: inactive

What do the screens show for `Cc1ccc(-n2nc(C(=O)c3ccccc3)n3c(=O)cc(-c4ccccc4)nc23)cc1`?
SKN-1 inh: inactive; SMARCA2 activ: inactive; Vif inh: inactive; GRIN3A LBD mod: inactive; esBAF inh: 84.0; NadD inh: inactive

What do the screens show for `Cc1ccc(N/N=C(\C#N)C(=O)c2ccsc2)cc1`?
SKN-1 inh: inactive; SMARCA2 activ: inactive; Vif inh: inactive; GRIN3A LBD mod: inactive; NadD inh: inactive

How did C[C@@H]1CN([C@@H](C)CO)C(=O)c2cc(NC(=O)Nc3ccc4c(c3)OCO4)ccc2O[C@@H](C)CCCCO[C@H]1CN(C)Cc1ccncc1 do in these assays?
esBAF inh: 57
